What is called inhibition is the relative decrease from the control value, in per cent.

This passage reports inhibition results from PubChem BioAssay AID504690 (Sanford-Burnham Center for Chemical Genomics, 2011).

Out of some 350,000 compounds screened, about 2,700 (0.77%) were called active. The full list was thinned out, with actives kept by preference. Values without a mark were called inactive.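 How the source made its calls: active means inhibition reaching at least a set limit at 20 µM in the primary screen (cut at about 59% in these data); inactive means the rest.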

This assay relates to glucose-6-phosphate dehydrogenase-6-phosphogluconolactonase (Plasmodium falciparum 3D7). The experiment in a line: PfG6PD enzyme inhibitors, primary screen, biochemical, fluorescence intensity, uHTS (AID 504690).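 Further: 0% = DMSO wells with substrate and 100% = DMSO wells lacking glucose-6-phosphate.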 The note with it: PfGluPho enzyme, NADPH resazurin-diaphorase fluorescence; at 20 µM; stronger effect = higher value.
Consider `COc1ccccc1-n1c(SCC(=O)Nc2ccc(Cl)cc2)nc(O)c(Cc2ccccc2)c1=O`, for which the inhibition is -30.4%.

Take `CCOC(=O)c1ccccc1CN1C(=O)c2ccccc2S1(=O)=O`: the inhibition was -6.44%.

Consider `COc1ccc(Nc2cc(Sc3ccc(OC)cc3)ncn2)cc1`, for which the inhibition is 77.5% (active).

`Brc1ccc(C2=CC(c3ccco3)n3ncnc3N2)cc1` (stereo not given): the inhibition was 23.3%.

In the case of `Cc1cc(C)n2nc(CNS(=O)(=O)c3c(F)c(F)c(F)c(F)c3F)nc2n1`, the inhibition is -12.8%.

Turning to `COc1ccc(C(=O)N2CCN(c3ncccn3)CC2)cc1S(=O)(=O)N1CCOCC1`, the inhibition is 4.39%.

Take `CC1(C)C=C2[C@H]3CC[C@@H]4[C@@]5(C)CCC(=O)C(C)(C)[C@@H]5CC[C@@]4(C)[C@]3(C)CC[C@@]2(C(=O)O)CC1`: the inhibition is -28.4%.

On to `COC(=O)C(C(=O)Nc1cccc(Cl)c1C)C1CCCC1` (stereo not given), for which the inhibition is 5.12%.

For `CN1CCN(c2ccc(NC(=O)c3ccc4c(c3)OCCO4)cc2Cl)CC1`, the inhibition is 68.3% (active).

For `O=C(NC(=O)c1cc(OCC(F)(F)F)ccc1OCC(F)(F)F)Nc1ccccc1`, the inhibition is 15.2%.

Regarding `CCN(C(=O)CSc1nnc(-c2ccncc2)o1)c1ccccc1`, the inhibition was -2.03%.

With `O=C(CCN1C(=O)c2ccncc2C1=O)Nc1cc(F)ccc1F`, the inhibition was -12.6%.

Take `COC(=O)CSc1nc2c(c(C3CC=CCC3)c1C#N)CCC2` (stereo not given): the inhibition is -38.4%.

With `c1ccc2cc3c(NCCN4CCOCC4)ccnc3cc2c1`, the inhibition was 6.78%.

As for `COc1ccc(NC(=O)CN2C(=O)COc3ccc(S(=O)(=O)N4CCOCC4)cc32)c(OC)c1`, the inhibition is -0.58%.

Take `CN(C)N(C)C(=O)C(O)(c1ccccc1)c1ccccc1`: the inhibition is -19.5%.

Take `CC(=O)c1c(C)[nH]c(=S)c(C#N)c1-c1ccc(F)cc1`: the inhibition was 36.1%.

Turning to `Cc1ccc(-n2c(-c3ccc(Cl)cc3)n[nH]c2=S)cc1`, the inhibition is 39.8%.

On to `O=C(NC1CCCC1)C(c1ccc(Cl)cc1)N(C(=O)c1csnn1)C1CC1` (stereo not given), for which the inhibition is -0.62%.

As to `CC(C)(C)c1cc2cccnc2n1Cc1ccccc1`, the inhibition is 2.96%.

As to `O=C(Nc1ccc2ccccc2c1[N+](=O)[O-])c1ccccc1`, the inhibition was 33.8%.

Take `COc1ccc(Cl)cc1NC(=O)CN(C)C(=O)c1cc2ccccc2cc1OC`: the inhibition was 11.4%.

`Cn1c(-c2sccc2OCc2cccc(C(F)(F)F)c2)n[nH]c1=S`: the inhibition was 65.3% (active).

`CCN(CCCCOC(=O)c1ccc(OC)c(OC)c1)C(C)Cc1ccc(OC)cc1` (stereo not given): the inhibition was -1.86%.

Take `CCOc1ccccc1/C=N/NC(=O)CNC(=O)COc1ccccc1`: the inhibition is 120% (active).

For the molecule `COc1ccc(-c2nn(-c3ccccc3)cc2C(=O)Nc2nccs2)cc1OC`, the inhibition was 32.2%.

In the case of `O=C(CCc1ccc(O)cc1)NN=Cc1cc(Br)ccc1O`, the inhibition is -4.92%.

Turning to `CCOC(=O)c1cc2c(=O)n3ccccc3nc2n(CC(C)C)c1=NC(=O)c1c(-c2c(F)cccc2Cl)noc1C`, the inhibition is 10.9%.

With `COc1ccccc1C(=O)Nc1ccccc1C(=O)Nc1ccccc1`, the inhibition was 8.55%.

`O=C(Nc1cccc(S(=O)(=O)N2CCCCC2)c1)c1cncc(Br)c1`: the inhibition was 9.89%.

`Cc1ccc2c(c1)NCC(C(=O)NC1CCC(C)CC1)O2` (stereo not given): the inhibition was 18.8%.

On to `CC1CCCN(S(=O)(=O)c2ccc(N(C(=O)c3cnccn3)C(C(=O)NC3CCCCC3)c3cccs3)cc2)C1` (stereo not given), for which the inhibition is 13.2%.

Regarding `Cc1coc2c(O)cc3c(c12)OC1(N2CCCCC2)C(=O)NCCCC31` (stereo not given), the inhibition was 101% (active).

Take `CC(C)(C)c1ccc(C(=O)N2CCN(CCNC(=O)C(=O)Nc3ccc(F)cc3)CC2)cc1`: the inhibition is 0.45%.

Turning to `COc1cc(C(=O)NCc2ccncc2)cc(Br)c1OCc1ccccc1`, the inhibition was 10.8%.

As for `CCc1c(C)[nH]c(=S)c(C#N)c1C`, the inhibition was 60.6% (active).

For the molecule `C#CCOCCOCCOCCNc1nc(N2CCN(C(=O)CCCCCCCCCCNC(=O)[C@H]([C@@H](C)CC)n3cc(CCCCN=C(N)N)nn3)CC2)nc(N2CCN(C(=O)CCCCCCCCCCNC(=O)[C@H](CO)n3cc(CCCSC)nn3)CC2)n1`, the inhibition was 44.4%.

Regarding `O=C(O)C1CCN(C(=O)OCc2ccccc2)CC1`, the inhibition was -0.22%.

Consider `COc1ccc(Cl)cc1C(=O)Nc1ccc(N(C)C(C)=O)cc1`, for which the inhibition is 7.67%.

For `C/C(=N/NC(=O)C1COc2ccccc2O1)c1ccco1` (stereo not given), the inhibition is -17.2%.

On to `O=C(C1CC(=O)N(C2CCCCC2)C1)N1CCN(c2ccccc2)CC1` (stereo not given), for which the inhibition is 1.77%.

Take `CCOC(=O)C1C(=O)OC2(CCCC2)C1C(=O)OCC` (stereo not given): the inhibition is -2.05%.

For the molecule `CCOC(=O)CSc1nnc(NC(=O)c2cccc(S(=O)(=O)N3CCCC3)c2)s1`, the inhibition is -21.8%.

In the case of `CCc1cccc(C)c1N1C(=O)CN(Cc2ccccc2)C1=S`, the inhibition was 8.09%.

Take `COCCNC(=O)Nc1ccc2nc(-c3ccco3)c(-c3ccco3)nc2c1`: the inhibition is 66.8% (active).

As to `C/C=C/C=C/C(=O)OCC(=O)Nc1ccc(Cl)cc1`, the inhibition is 8.86%.

Turning to `C#CCOCCOCCOCCNc1nc(N2CCN(C(=O)CCCCCCCCCCNC(=O)Cn3cc(CCCCCN)nn3)CC2)nc(N2CCN(C(=O)CCCCCCCCCCNC(=O)[C@H](CO)n3cc(CCCSC)nn3)CC2)n1`, the inhibition is 60% (active).

With `Cc1cc(OCC(=O)Nc2nccs2)c2c(C)c(C)c(=O)oc2c1`, the inhibition was 0.15%.

In the case of `C=CCc1cccc(/C=N/NC(=O)COc2ccc(-n3cnnn3)cc2)c1O`, the inhibition is -10.4%.

Take `O=C1Nc2cc(C(=O)N3CCC(N4CCCCC4)CC3)ccc2S/C1=C\c1ccccc1`: the inhibition is -9.66%.

As to `Cc1ccc(OCCOCCOc2ccc(Br)cc2/C=N\NC(=O)c2ccncc2)cc1`, the inhibition was 40.5%.

For `FC(F)(F)c1cccc(-c2cc3ccccc3nc2N2CCCC2)c1`, the inhibition is 13.8%.

`CCc1cccc(C)c1NC(=O)COC(=O)CNC(=O)c1cccs1`: the inhibition was 4.68%.

As to `Cc1cccc(C(=O)OC(C)C(=O)NC2CCCc3ccccc32)c1O` (stereo not given), the inhibition is -19.6%.

As for `COc1cccc(-n2c(=S)[nH]c3c(oc4ccccc43)c2=O)c1`, the inhibition is 23.4%.

With `CC1(C)CC(=O)c2cc(OCC(=O)NCC3CCCO3)ccc2O1` (stereo not given), the inhibition was 7.52%.

In the case of `Cc1cc(Nc2ccc(Cl)cc2)nc(N2CCOCC2)n1`, the inhibition is 74.6% (active).

In the case of `O=C1OC(Oc2ccc(Br)cc2)(c2ccccc2)c2ccccc21` (stereo not given), the inhibition is 69.2% (active).

Take `O=C1CC(C(F)(F)C(F)(F)C(F)(F)C(F)(F)F)=Nc2ccccc2N1`: the inhibition is 6.19%.

As for `O=C(Nc1nnc(S(=O)(=O)N2CCCCCC2)s1)c1cccc(Br)c1`, the inhibition is 88.1% (active).

As to `CC1CN(C(=S)Nc2ccc(S(N)(=O)=O)cc2)CC(C)O1` (stereo not given), the inhibition is 13.9%.

`Cc1ccc(S(=O)(=O)N2C[C@H]3C(=O)C[C@@H](c4cccc5ccccc45)N(S(=O)(=O)c4ccc(C)cc4)[C@H]3C[C@H]2c2ccc(Cl)cc2)cc1`: the inhibition is 7.92%.

In the case of `COc1cc(S(=O)(=O)N2CCOCC2)ccc1NC(=O)COc1ccc(N(C)S(=O)(=O)c2ccc(C)cc2)cc1`, the inhibition is 3.13%.

As to `CCCNc1c(N)c(=O)c1=O`, the inhibition was -14.2%.

For `O=C(c1ccc(Br)o1)N(c1ccccn1)C1CCCCC1`, the inhibition is -15.9%.

Turning to `CN(C)C(=O)c1ccc(NC(=O)COC(=O)c2cc3c(s2)CCCCC3)cc1`, the inhibition was -5.04%.

In the case of `CN(C)S(=O)(=O)c1ccc(Cl)c(NC(=O)COC(=O)CC(NC(N)=O)c2ccc(Cl)cc2)c1` (stereo not given), the inhibition was -3.62%.

On to `COC(=O)/C=C\C(=O)Nc1cccc([N+](=O)[O-])c1`, for which the inhibition was 45.2%.

As to `Nc1ccc2[nH]c(=S)sc2c1`, the inhibition is 74.7% (active).

In the case of `Cc1cccc(C(=O)Nc2nnc(S(=O)(=O)N3CCCCCC3)s2)c1`, the inhibition was 95.7% (active).

Regarding `Cc1ccc(NC(=O)Cn2c(C)csc2=O)cc1`, the inhibition is 3.32%.

As to `CN1c2ccc(C=O)c3c(C=O)ccc(c23)N(C)C1(C)C`, the inhibition was 69.6% (active).

For the molecule `COc1cccc(NC(=O)NCc2ccc(F)cc2)c1`, the inhibition was 75.8% (active).

With `NC(=O)CN1CCCC1c1ccc2c(c1)OCCO2` (stereo not given), the inhibition was 7.24%.

For `CCCN(CCC)C(=O)C1c2ccccc2Oc2ccccc21`, the inhibition is -24.1%.

As to `CCCCN1CC(C)(C)[C@H](CC(=O)Nc2ccc(Br)cc2)C1=O`, the inhibition was 21.2%.

Take `CN(C)c1ccc(-c2nnc(-c3cccnc3)o2)cc1`: the inhibition was 3.13%.

Consider `O=C(COC(=O)c1cccc(Cl)c1)NC1CCCCCCC1`, for which the inhibition was 17.2%.

As to `C=CCn1c(SCC(N)=O)nnc1-c1cc2c(s1)CCC(CC)C2` (stereo not given), the inhibition was 2.97%.

As for `OC(CNC1CCCC1)COc1ccc(F)cc1` (stereo not given), the inhibition is 11.3%.

For `CN1CCc2nc(SC(C(=O)O)c3ccccc3)c(C#N)c(-c3cccs3)c2C1` (stereo not given), the inhibition was 33.9%.

For the molecule `Cc1nc([N+](=O)[O-])nn1C12CC3CC(CC(Br)(C3)C1)C2`, the inhibition was 71% (active).

Consider `O=C(NCCN1CCCC(O)C1)c1cc(COc2c(F)cccc2F)on1` (stereo not given), for which the inhibition was -19.2%.

In the case of `C/C(=N/NC(=O)c1cc(Cl)ccc1O)C12CC3CC(CC(C3)C1)C2`, the inhibition was 50.1%.

For the molecule `O=C(c1ncn2c1c(=O)[nH]c1ccccc12)N1CCc2ccccc2C1`, the inhibition is 8.24%.

As to `c1ccc(-c2cn3c(n2)CCc2ccc4cccnc4c2-3)cc1`, the inhibition was 107% (active).

Consider `CSc1n[nH]c(=S)n1N`, for which the inhibition is 65.2% (active).

Regarding `CCN(C(=O)COC(=O)CCC(=O)c1cccs1)C1CCCCC1`, the inhibition is -5.84%.

`CCCCC1=CC2=CC(=O)C(C)(OC(=O)CC)C(=O)C2=CN1CCCOC(C)C` (stereo not given): the inhibition is 34.2%.

`OC(CN=c1sc2ccccc2n1CC(O)COc1ccccc1)COc1ccccc1` (stereo not given): the inhibition is 22.7%.
